The results in this text go back to ChEMBL document CHEMBL3988442, “University of Dundee, Small-Polar-MMV Screening Library” (2021).

In all, about 48,000 compounds went through this assay and about 13,000 (27%) showed an effect of 50% or more. Some of the results follow.

For this assay, the system named is Wolbachia pipientis. Nature of the assay: Anti-Wolbachia Cell-Based Screen. It counts as functional. Set-up: scale not given: in the data most compounds retested in dose-response had high values. Conditions: 5 µM.
Regarding `CCn1cc(C2CCN(Cc3ccnc(N(C)C)c3)CC2)cn1`, the “Percent Effect” value was determined as -12.62%.

Consider `CCOc1ccc(CC(CNC(=O)c2sccc2C)C(N)=O)cc1` (stereo not drawn), for which the “Percent Effect” value is on record as 1.626%.

`COCC1CC2(CCN(C(=O)c3ccc(OC)c(Cl)c3)CC2)CO1` (stereo not drawn): the “Percent Effect” value is 1.634%.

Take `CSCCCNC(=O)Nc1cccc(-c2nccn2C)c1`: the “Percent Effect” value is listed as 3.955%.

Consider `CCn1ncc2c1C(COCC1CC1)N(Cc1nccs1)CC2.O=C(O)C(F)(F)F.O=C(O)C(F)(F)F` (stereo not drawn), for which the “Percent Effect” value worked out at -10.7%.

As to `O=S(=O)(NCC1(O)CCCC1)c1ccccc1Br`, the “Percent Effect” value is on record as 2.398%.

Turning to `COc1nc2c(cc1C(=O)N1CCCOC(CN3CCCC3)C1)CCC2` (stereo not drawn), the “Percent Effect” value is recorded as -1.335%.

Take `Cc1cc(NCCc2nc(C)cs2)nc(-c2cccnc2)n1`: the “Percent Effect” value was 101.8%.

For the compound `CC(C)(C)c1nc(CN2CCCC2Cn2cccn2)no1` (stereo not drawn), the “Percent Effect” value was 10.76%.

For `COCC1(NC(=O)Nc2nc(C)ns2)CCCC1`, the “Percent Effect” value stood at -4.167%.

With `COCCOc1ccc(F)cc1NCc1nc2ccccc2n1C`, the “Percent Effect” value is reported as 110.1%.

As for `O=C(NCCCOc1cccnc1)c1cn(Cc2ccccc2F)nn1`, the “Percent Effect” value is reported as -6.028%.

Regarding `CNC(=O)NCC(=O)Nc1ccccc1N1CCc2ccccc21`, the “Percent Effect” value came to -5.269%.

As for `CNC(=O)CN(C(=O)c1ccccc1)[C@H]1C[C@H]2CCOC[C@H]2C1`, the “Percent Effect” value turned out to be 119.3%.

In the case of `CN1CCC(N2CCC[C@H]2c2nc(-c3cncnc3N)no2)CC1`, the “Percent Effect” value is reported as -6.986%.

`CCN(CC(=O)NCc1nc(C2CC2)no1)Cc1ccc(Cl)cc1`: the “Percent Effect” value amounted to 3.966%.

As to `CCOc1ccc(CNC(C)c2ccc3[nH]c(=O)[nH]c3c2)cc1` (stereo not drawn), the “Percent Effect” value is reported as 115.8%.

On to `Cc1ccsc1CCNC(=O)C1(Oc2cccnc2C)CCNCC1`, for which the “Percent Effect” value was found to be 14.81%.

Consider `Cc1nc[nH]c1CN1CCCC(CNC(=O)c2ccc(N)nc2)C1` (stereo not drawn), for which the “Percent Effect” value is -15.92%.

For the compound `Cc1nn2c(N3CCC(C(N)=O)CC3)cc(-c3ccccc3)nc2c1C`, the “Percent Effect” value is 0.08495%.

As to `Cc1nc(C)n(CC2CCCCN2CCC(=O)Nc2cc(C)on2)n1` (stereo not drawn), the “Percent Effect” value was 5.676%.

For `O=C1C[C@H]2[C@H](CCN2C(=O)c2ccno2)N1CC1CC1`, the “Percent Effect” value is 88.14%.

Turning to `Cn1ccnc1-c1cn(CCCc2nnc(N)s2)nn1`, the “Percent Effect” value is listed as 101%.

As for `COc1cc(-c2cc(N)ncn2)cc(OC)c1OC`, the “Percent Effect” value was 113.5%.

On to `Cc1n[nH]c(C)c1CCCNCc1cn(CCC(N)=O)c2ccccc12`, for which the “Percent Effect” value is -2.861%.

Turning to `COCc1ccccc1CNc1nnc(C)c(C)c1C#N`, the “Percent Effect” value came to -9.449%.

Turning to `O=C(c1csc(-c2ccccn2)n1)N1CCCC1Cn1cccn1` (stereo not drawn), the “Percent Effect” value worked out at 108.1%.

With `CCC(C)n1cnc(S(=O)(=O)N(Cc2cccnc2)C(C)C)c1` (stereo not drawn), the “Percent Effect” value is given as 3.048%.

Turning to `CN(C)C(=O)CN1C(=O)[C@H]2CC[C@@H]1CN(Cc1ccccc1C#N)C2`, the “Percent Effect” value is listed as -21.45%.

`Cc1ccc(C)c(-n2ncc(C(=O)NCC3COC(C)(C)O3)c2N)c1` (stereo not drawn): the “Percent Effect” value worked out at 185.5%.

Turning to `CN1CCCC[C@@H]2[C@H]1[C@@H](c1ccccc1)CCN2C(=O)c1ccccn1`, the “Percent Effect” value is 98.54%.

On to `Cc1noc(C(C)C)c1C(=O)NCc1ccc(N(C)C)c(F)c1`, for which the “Percent Effect” value is reported as 78.48%.

For `CCCN1CCCn2nc(CNC(=O)CC(C)n3ccnc3C)cc2C1` (stereo not drawn), the “Percent Effect” value is on record as -9.141%.

`CCOCc1ncn2c1CN(C(=O)Nc1ccccc1CC)CC2`: the “Percent Effect” value turned out to be 104.8%.

Take `O=C1OCCN1Cc1ccc(C(F)(F)F)cc1F`: the “Percent Effect” value came to -29.22%.

With `CCc1nc(C2CCCN(C(=O)c3ccc4[nH]nnc4c3)C2)no1` (stereo not drawn), the “Percent Effect” value was 1.903%.

As to `CCN(CC)CCCNc1nccc(-c2cn(C)nc2C)n1`, the “Percent Effect” value is recorded as -2.773%.

Consider `O=c1ccc2c(n1Cc1cccnc1)CCC(NCc1cccnc1)C2` (stereo not drawn), for which the “Percent Effect” value is given as -5.878%.

As to `CCCc1noc(C(C)S(=O)(=O)Cc2nc(C3CC3)no2)n1` (stereo not drawn), the “Percent Effect” value is listed as -3.55%.

As to `COc1cccc(-c2cccc(-c3ccn(CC4COCCO4)n3)c2)n1` (stereo not drawn), the “Percent Effect” value amounted to -14.19%.

For the compound `CS(=O)(=O)CCC(=O)N1C[C@@H]2CC[C@H](C1)N(Cc1ccccn1)C2=O`, the “Percent Effect” value is recorded as 13.71%.

As for `O=C(C1COc2ccccc2O1)N1Cc2cnn(CCO)c2C1` (stereo not drawn), the “Percent Effect” value was found to be -44.4%.

As to `CNC1CCN(C2CCN(c3ccc(-c4ccco4)cc3)CC2)CC1`, the “Percent Effect” value is -8.193%.

In the case of `CN(c1ncnc2c1CCC2)C1CCCN(c2cccnn2)C1` (stereo not drawn), the “Percent Effect” value was 4.941%.

Turning to `CN(CCC(F)(F)F)Cc1nc2ccccc2c(=O)[nH]1`, the “Percent Effect” value turned out to be -3.599%.

As for `COc1ccc(NC(=O)N2CCCCCC2c2ccncc2)cn1` (stereo not drawn), the “Percent Effect” value is recorded as -7.407%.

Turning to `COCc1nn(C)c2c1CN(Cc1cnn(C)c1)CC2.O=C(O)C(F)(F)F`, the “Percent Effect” value was -20.95%.

For `Cc1ccc(Nc2ncnc3c2CCN(CC2CCOC2)CC3)cc1.O=C(O)C(F)(F)F` (stereo not drawn), the “Percent Effect” value is given as -7.327%.

On to `CN(CCC(C)(C)O)C(=O)C1CCC(=O)N(Cc2ccc(Cl)cc2)C1` (stereo not drawn), for which the “Percent Effect” value was -7.945%.

Consider `O=C(O)CCn1ccc2c(nnc3c(-c4ccc(F)cc4)cnn32)c1=O`, for which the “Percent Effect” value was 102.5%.

Take `CCCc1noc(CCC(=O)N2CCCCC2Cn2cc(C)cn2)n1` (stereo not drawn): the “Percent Effect” value was 117.6%.

Regarding `Cc1c(NC(=O)c2noc3c2CCCC3)cnn1C`, the “Percent Effect” value worked out at 77.55%.

Regarding `O=C(Nc1ccc(-c2cnc(NCCO)nc2)cc1)[C@@H]1CCCCN1`, the “Percent Effect” value is given as 129.4%.

Consider `COCc1ncn2c1CN(C(=O)Nc1ccccc1)CC2`, for which the “Percent Effect” value was 105.1%.

For `Cc1ccc(CNC(=O)c2oc3ccccc3c2CN(C)C)n1C`, the “Percent Effect” value was determined as -0.2654%.

In the case of `CCCn1nnnc1CSc1nccn1CC`, the “Percent Effect” value is reported as -2.029%.

As to `O[C@@H]1CN(CC2=Cc3cc(Cl)ccc3OC2)CC[C@H]1N1CCCCCC1`, the “Percent Effect” value is listed as 0.906%.

For `CN(c1ccc(C#N)cn1)C1CCCN(Cc2noc(C3CC3)n2)C1` (stereo not drawn), the “Percent Effect” value is given as 3.102%.

Consider `CCNC(=O)CCC(=O)Nc1ccc2nn(C(C)C)cc2c1`, for which the “Percent Effect” value is listed as 9.58%.

Consider `O=C(Cn1ccc(=O)c2ccccc21)Nc1cnccc1O`, for which the “Percent Effect” value came out at 11.9%.

With `CN1CCN(CCCOc2ccccc2CN2C[C@H]3CC[C@H]2C3)CC1`, the “Percent Effect” value is reported as -24.99%.

On to `CC(c1cc(O)nc(NC2CCCC2)n1)n1ncc2ccccc2c1=O` (stereo not drawn), for which the “Percent Effect” value is given as 143.5%.

As to `Cc1cccc(C2CCCCN2C(=O)CCCS(C)(=O)=O)c1C` (stereo not drawn), the “Percent Effect” value was determined as -5.265%.

As for `Cc1ccc(NS(C)(=O)=O)c(C(=O)NCCC(=O)NC(C)C)c1`, the “Percent Effect” value is reported as -8.186%.

As to `Cc1cc(C)nc(CCNc2nccc(CCC(F)(F)F)n2)n1`, the “Percent Effect” value is -9.076%.

`CC(NC(=O)CCc1cccc(OC2CCCC2)c1)c1nncn1C` (stereo not drawn): the “Percent Effect” value is reported as -2.207%.

In the case of `CSCCC(NC(=O)c1nc(SC)ncc1Cl)C(=O)O` (stereo not drawn), the “Percent Effect” value was found to be 130.6%.

`CN(Cc1ccncc1)C(=O)c1ccc2c(c1O)OC(C)(C)C2`: the “Percent Effect” value came out at -3.741%.

Consider `O=C(Nc1ccc(CCN2CCSCC2)cc1)NC1CC1`, for which the “Percent Effect” value was -3.133%.

With `Cc1cccc(CN2CCc3c(COCC(=O)N(C)C)nn(C)c3C2)n1.O=C(O)C(F)(F)F.O=C(O)C(F)(F)F`, the “Percent Effect” value was 1.951%.

`Cc1noc([C@@H]2CC[C@@H]3[C@@H](CCN3S(=O)(=O)c3cccnc3)O2)n1.O=C(O)C(F)(F)F`: the “Percent Effect” value is reported as 4.369%.

Regarding `O=C(c1ccoc1)N1C[C@H]2CC[C@@]3(N=C(c4ccccc4)NC3=O)[C@H]2C1`, the “Percent Effect” value was determined as -13.12%.

For the compound `CC(C)(CN1CCCC1)CN1CCC(Cn2cc(C3CC3)nn2)CC1`, the “Percent Effect” value worked out at 12.62%.
